Data on 21 compounds can be found in PubChem BioAssay (NCI).

A short description of assay [1]: NCI Yeast Anticancer Drug Screen. Data for the rad50 strain (AID 155).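 Note: 0% = growth of vehicle-only cultures of the same strain.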 The settings on record: S. cerevisiae rad50 strain growth inhibition; at 50.0 µM; hits give high values. Put shortly: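 Vehicle-treated cultures provide the reference for the growth inhibition reported for compound-exposed, repair-deficient yeast.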
Assay [2] in a line: NCI Yeast Anticancer Drug Screen. Data for the mec2-1 strain (AID 157). Particulars: S. cerevisiae mec2-1 strain, at 50.0 µM, hits give high values. Put shortly:
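mec2-1 yeast strain, carrying an alteration in DNA damage repair or cell cycle control, was exposed to compounds; growth inhibition was measured relative to vehicle-treated controls.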

Assay [3] can be described thus: NCI Yeast Anticancer Drug Screen. Data for the sgs1 mgt1 strain (AID 161).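 Note: 0% = growth of cultures given vehicle only.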 The settings on record: S. cerevisiae sgs1 mgt1 strain, at 50.0 µM, hits give high values. Put shortly:
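Percent growth inhibition was derived by comparing compound-exposed mutant yeast with vehicle-exposed cultures. The strain carries alterations in DNA damage repair.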

Assay [4] can be described thus: NCI Yeast Anticancer Drug Screen. Data for the cln2 rad14 strain (AID 165).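 Note: 0% = growth equal to vehicle treated cultures.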 The settings on record: S. cerevisiae cln2 rad14 strain, at 50.0 µM, hits give high values. Summed up: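 Yeast carrying cln2 and rad14 alterations (cell cycle control and DNA damage repair) were exposed to compounds. Growth inhibition was measured against vehicle-treated controls.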
Assay [5] can be described thus: NCI Yeast Anticancer Drug Screen. Data for the bub3 strain (AID 167). The settings on record: S. cerevisiae bub3 mutant strain, at 50.0 µM, hits give high values. Summed up:
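Mutant yeast screening strain plus compound; vehicle-treated cultures serve as the 0% inhibition reference.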

Assay [6] can be described thus: NCI Yeast Anticancer Drug Screen. Data for the mlh1 rad18 strain (AID 175). Particulars: S. cerevisiae mlh1 rad18 strain growth inhibition; at 50.0 µM; hits give high values. Summed up:
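Growth inhibition of the yeast strain was measured after compound exposure and expressed relative to vehicle-treated controls. The strain carries defined defects in DNA damage repair.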

About 79,000 compounds went through this panel and 15% of them were active in at least one assay; those are over-represented in the sample as a whole. Unmarked numbers belong to inactive results. Active and inactive are the calls of the source. Cut-off read from the data, not from the text of the source: active = growth inhibition above about 70%; inactive = the rest.

As for `Cc1c([O-])[n+]2cccc3ccn(c1=O)c32`, the growth inhibition in assay [1] is -28.7%; in assay [2], -13.6%; in assay [3] it was -16.7%; in assay [4], -11.1%; in assay [5], -2.4%; in assay [6], 12.1%.

Turning to `CN(C)/C=N/c1cc(=O)n(C)c(=O)n1C`, the growth inhibition is 48.2% in assay [1]; 13.4% in assay [2]; 1.85% in assay [3]; 2.9% in assay [4]; -18.1% in assay [5]; -16.4% in assay [6].

As to `CCN(CC)Cc1cc(Nc2nc(/C=C/c3ccccc3)nc3ccccc23)ccc1O`, the growth inhibition was 4.05% in assay [1]; -37.5% in assay [2]; -3.25% in assay [3]; 13.9% in assay [4]; -6.7% in assay [5]; -14.6% in assay [6].

Regarding `O=C(O)/C(=C\c1ccccc1[N+](=O)[O-])c1ccc(C(F)(F)F)cc1`, the growth inhibition in assay [1] is 4%; in assay [2] it was -15.9%; in assay [3], 1.95%; in assay [4] it was 7.1%; in assay [5] it was 10.7%; in assay [6] it was -18.9%.

Turning to `CC1CCC(C(C)C)/C(=N\O)C1` (stereo unspecified), the growth inhibition in assay [1] is 4.8%; in assay [2], -19.4%; in assay [3] it was -11.9%; in assay [4] it was -7.7%; in assay [5], -6.4%; in assay [6], 2.05%.

`O=C(Oc1ccn(C2OC(CO)C(O)C2O)c(=O)c1)C12CC3CC(CC(C3)C1)C2` (stereo unspecified): the growth inhibition in assay [1] is 36.1%; in assay [2], 11.6%; in assay [3], 25.2%; in assay [4], 25.4%; in assay [5] it was 0.95%; in assay [6] it was 36.2%.

Turning to `CCOC(OCC)/C(C)=N/N(C)C`, the growth inhibition in assay [1] was 5.05%; in assay [2], 8.95%; in assay [3], -5.35%; in assay [4], 7.3%; in assay [5], -6.1%; in assay [6], -2.5%.

With `CC1CC(=O)Nc2nc(N)ncc21` (stereo unspecified), the growth inhibition was 19.4% in assay [1]; 21.8% in assay [2]; 15.7% in assay [3]; -3.8% in assay [4]; 7.75% in assay [5]; 3.9% in assay [6].

Turning to `O=C1COc2cc(O)cc(O)c21`, the growth inhibition was 9.8% in assay [1]; 3.7% in assay [2]; 7.85% in assay [3]; 3.9% in assay [4]; 19.5% in assay [5]; 7.75% in assay [6].

Take `O=c1cc(O)cc(CO)o1`: the growth inhibition in assay [1] was -7.65%; in assay [2], 5.7%; in assay [3] it was -9.8%; in assay [4], 1.2%; in assay [5] it was -21.2%; in assay [6] it was -2.05%.

With `CCOC(Cn1ccccc1=N)OCC`, the growth inhibition in assay [1] is 12.8%; in assay [2], -11.7%; in assay [3] it was -12.6%; in assay [4], -40%; in assay [5] it was -7.3%; in assay [6] it was 4.15%.

`COc1cc2c(cc1OC)C(c1cc(OC)c(OC)c(OC)c1)C1(O)C(=O)OCC1(O)C2` (stereo unspecified): the growth inhibition was 20.1% in assay [1]; -8.25% in assay [2]; 13.1% in assay [3]; 21.8% in assay [4]; 19.4% in assay [5]; 20.2% in assay [6].

Turning to `CCCCCCCCN1N=CC(CC)C1CCC` (stereo unspecified), the growth inhibition in assay [1] was 3.15%; in assay [2], -11.8%; in assay [3], 6.5%; in assay [4] it was 11.3%; in assay [5] it was -0.8%; in assay [6], 1.45%.

With `CC(=O)c1cccc(NC(=O)Oc2ccc(Cl)cc2Cc2ccccc2)c1`, the growth inhibition was 99.1% (active) in assay [1]; 50.2% in assay [2]; 64.1% in assay [3]; 99.5% (active) in assay [4]; 99.4% (active) in assay [5]; 99% (active) in assay [6].

Take `Cc1ccccc1CCOC(=O)c1cc([N+](=O)[O-])cc([N+](=O)[O-])c1`: the growth inhibition in assay [1] was -19%; in assay [2], 2.2%; in assay [3], -10.9%; in assay [4], 4.1%; in assay [5], 5.45%; in assay [6] it was -16.4%.

With `CCOC(=O)c1[nH]c(Cc2[nH]c(C(=O)OCC)c(CC)c2C)c(C)c1CC`, the growth inhibition in assay [1] is 7.8%; in assay [2] it was -1.1%; in assay [3], -4.75%; in assay [4], -3.65%; in assay [5], -4.7%; in assay [6], 24.2%.

For the compound `COC(=O)C(C(=O)OC)C(Br)(OC(C)=O)OC(C)=O`, the growth inhibition in assay [1] is -8.95%; in assay [2], 8.2%; in assay [3], 4.55%; in assay [4] it was 6.65%; in assay [5], 11.1%; in assay [6], -3.35%.

As to `O=C1C(Cl)(Cl)C(=O)C(Cl)(Cl)C(=O)C1(Cl)Cl`, the growth inhibition was 20.2% in assay [1]; 24.5% in assay [2]; 47% in assay [3]; 0.4% in assay [4]; 16.3% in assay [5]; 31.7% in assay [6].

As for `Nc1ccc(-c2ccc(Nc3cc(S(=O)(=O)O)c(N)c4c3C(=O)c3ccccc3C4=O)cc2)c(S(=O)(=O)O)c1`, the growth inhibition in assay [1] is -23.9%; in assay [2] it was 14.8%; in assay [3], -32.5%; in assay [4], 8.45%; in assay [5], -38.1%; in assay [6], -9.05%.

Consider `CCC1(CC)CC(=O)NC1=O`, for which the growth inhibition is -4.95% in assay [1]; -11.6% in assay [2]; -40.5% in assay [3]; 1.5% in assay [4]; -26% in assay [5]; -11.1% in assay [6].

On to `CCN(CC)C(=S)Oc1cc(C)nc(SCC(=O)c2ccc(Cl)cc2)n1`, for which the growth inhibition was 22.6% in assay [1]; -18.8% in assay [2]; 41.2% in assay [3]; 29.2% in assay [4]; 30.8% in assay [5]; 28.4% in assay [6].
